Assay results: PubChem BioAssay (EPA / NIEHS)
Values joined by “and” are separate entries in the source; they are usually repeats but may differ in a detail not shown here. Equal values may be shown once. The source holds several records for some structures; these can differ, active in one and inactive in another. Active and inactive are the calls of the source. Rule for the calls: active = hit-call score of the fitted dose curve at least 0.9, where 1 is the maximum; inactive = score below 0.9.

Assays:
[1] = read-out: Tissue plasminogen activator (tPA), PLAT (gene 5327); experiment: BSK_BF4T_tPA: BioMAP Diversity Plus: BF4T Assay for Tissue plasminogen activator (tPA) Biomarker Activity (AID 2284272); settings: primary human bronchial epithelial cells with fibroblasts
Summary of the method: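 tPA level quantified by ELISA at 24 h post-treatment in bronchial epithelial/dermal fibroblast co-cultures, gain of signal scored against DMSO baseline. Parallel cultures stained with 0.1% SRB (560 nm) to flag overt cytotoxicity.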

[2] = read-out: Plasminogen Activator Inhibitor-1 (PAI1), SERPINE1 (gene 5054); experiment: BSK_BF4T_PAI1: BioMAP Diversity Plus: BF4T Assay for Plasminogen Activator Inhibitor-1 (PAI1) Biomarker Activity (AID 2284273); settings: primary human bronchial epithelial cells with fibroblasts
Summary of the method: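 PAI-1 levels quantified by ELISA 24 h post-dosing in bronchial epithelial cell plus dermal fibroblast cultures. Signal gain referenced to DMSO baseline. Sulforhodamine B total-protein staining of parallel wells checked cytotoxicity.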

[3] = BSK_BF4T_SRB: Viability Assessment in the BioMAP Diversity Plus: BF4T Assay (AID 2284274); settings: primary human bronchial epithelial cells with fibroblasts
Summary of the method: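 Cytotoxicity measured as total protein: cells fixed with 10% TCA, stained with 0.1% SRB, read at 560 nm. Bronchial epithelial/dermal fibroblast co-culture, 24 h after dosing, with positive-direction fitting relative to DMSO.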

[4] = read-out: urokinase Plasminogen Activator (uPA), PLAU (gene 5328); experiment: BSK_BF4T_uPA: BioMAP Diversity Plus: BF4T Assay for urokinase Plasminogen Activator (uPA) Biomarker Activity (AID 2284275); settings: primary human bronchial epithelial cells with fibroblasts
Summary of the method: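 uPA levels measured by ELISA at 24 hours in BF4T cultures (bronchial epithelial cells plus dermal fibroblasts) and compared with DMSO; cytotoxicity tracked in parallel cultures by sulforhodamine B staining.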

[5] = read-out: Matrix Metallopeptidase 9 (MMP9), MMP9 (gene 4318); experiment: BSK_BF4T_MMP9: BioMAP Diversity Plus: BF4T Assay for Matrix Metallopeptidase 9 (MMP9) Biomarker Activity (AID 2284276); settings: primary human bronchial epithelial cells with fibroblasts
Summary of the method: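 MMP-9 levels were measured by ELISA after 24 h exposure of bronchial epithelial cell/dermal fibroblast co-cultures, with DMSO as baseline. Parallel cultures were stained with 0.1% SRB after TCA fixation, read at 560 nm, to flag overt cytotoxicity.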

[6] = read-out: Interleukin-8 (IL8), CXCL8 (gene 3576); experiment: BSK_IMphg_IL8: BioMAP Diversity Plus: IMphg Assay for Interleukin-8 (IL8) Biomarker Activity (AID 2284277); settings: primary human endothelial cells with macrophages
Summary of the method: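 IL-8 levels were measured by ELISA 24 h after dosing in primary human venular endothelial cell–macrophage cultures, referenced to DMSO; parallel SRB staining monitored overt cytotoxicity.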

[7] = read-out: Intercellular Adhesion Molecule 1 (ICAM1), ICAM1 (gene 3383); experiment: BSK_BE3C_ICAM1: BioMAP Diversity Plus: BE3C Assay for Intercellular Adhesion Molecule 1 (ICAM1) Biomarker Activity (AID 2284278); settings: primary human bronchial epithelial cells
Summary of the method: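 hu bronchial epithelial primary cells, 24 h cpd exposure, ICAM-1 ELISA; gain-of-signal fit vs DMSO baseline.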

[8] = read-out: Interleukin-8 (IL8), CXCL8 (gene 3576); experiment: BSK_BE3C_IL8: BioMAP Diversity Plus: BE3C Assay for Interleukin-8 (IL8) Biomarker Activity (AID 2284280); settings: primary human bronchial epithelial cells
Summary of the method: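 Primary human bronchial epithelial cells (BE3C system) were exposed to test chemical for 24 h, and IL-8 levels were then measured by ELISA. Activity was fitted in the positive (gain-of-signal) direction against a DMSO negative-control baseline.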

[9] = read-out: Matrix Metallopeptidase 3 (MMP3), MMP3 (gene 4314); experiment: BSK_BF4T_MMP3: BioMAP Diversity Plus: BF4T Assay for Matrix Metallopeptidase 3 (MMP3) Biomarker Activity (AID 2284271); settings: primary human bronchial epithelial cells with fibroblasts
Summary of the method: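 MMP-3 level read by ELISA after 24 h chemical exposure of bronchial epithelial cell/dermal fibroblast co-cultures, fitted upward relative to DMSO. Parallel cultures stained with 0.1% SRB after TCA fixation gauge overt cytotoxicity.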

[10] = read-out: Interferon-inducible T-cell alpha chemoattractant (ITAC), CXCL11 (gene 6373); experiment: BSK_BE3C_ITAC: BioMAP Diversity Plus: BE3C Assay for Interferon-inducible T-cell alpha chemoattractant (ITAC) Biomarker Activity (AID 2284279); settings: primary human bronchial epithelial cells
Summary of the method: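 Steps: dose human bronchial epithelial cells with chemical; incubate 24 h; measure I-TAC by ELISA; fit endpoint in positive direction against DMSO control. Cytotoxicity was checked in parallel cultures by SRB staining at harvest.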

Measured: AC50

C=C(C)C(=O)OCC(F)(F)C(F)(F)C(F)(F)C(F)(F)C(F)(F)C(F)(F)C(F)(F)F
not listed: [9] | [10]
inactive: all other assays above

FC(F)(F)C(F)(F)C(F)(F)C(F)(F)C(F)(F)CCI
not listed: [9] | [10]
inactive: all other assays above

FC(F)(F)C(F)(F)C(F)(F)C(F)(F)C(F)(F)C(F)(F)CC1CO1 (stereo not given)
not listed: [9] | [10]
inactive: all other assays above

FC(F)(F)C(F)(F)C(F)(F)N(C(F)(F)C(F)(F)C(F)(F)F)C(F)(F)C(F)(F)C(F)(F)F
not listed: [3] | [10]
inactive: all other assays above

O=C(O)C(F)(F)C(F)(F)F
inactive: [9] | [1] | [2] | [4] | [5] | [6] | [7] | [10] | [8]
active: [8] 26.1 µM

O=S(=O)(OCC(F)F)C(F)(F)F
not listed: [9]
inactive: all other assays above

C=C(C)C(=O)OCCC(F)(F)C(F)(F)C(F)(F)C(F)(F)C(F)(C(F)(F)F)C(F)(F)F
not listed: [3] | [10]
inactive: all other assays above

O=C(Cl)C(F)(F)C(F)(F)C(F)(F)C(F)(F)C(F)(F)C(F)(F)C(F)(F)C(F)(F)F
active: [1] 28 µM and 22.9 µM and 20.9 µM | [4] 46 µM and 48 µM and 44.8 µM | [5] 46.1 µM and 52.4 µM and 49.7 µM | [6] 6.67 µM and 5.95 µM and 19.6 µM | [7] 50.4 µM and 58.6 µM and 57.1 µM | [10] 48.3 µM and 46.7 µM and 48.2 µM | [8] 30 µM and 43.4 µM and 38.6 µM
inactive: [9] | [2]

O=C(O)C(F)(F)C(F)(F)C(F)F
not listed: [3] | [10]
inactive: all other assays above

FC(F)(I)C(F)(F)C(F)(F)C(F)(F)I
active: [9] 49.7 µM and 50.4 µM and 51.2 µM | [1] 39.8 µM and 46.2 µM and 48.8 µM | [2] 45.8 µM and 47.3 µM | [4] 49.9 µM and 53.8 µM and 46.2 µM | [5] 54.1 µM and 47 µM and 46.8 µM | [6] 1.19 µM | [7] 44.1 µM and 41.4 µM and 55.3 µM | [8] 47.4 µM and 46 µM
inactive: [2] | [6] | [8]

O=P(O)(O)OCCC(F)(F)C(F)(F)C(F)(F)C(F)(F)C(F)(F)C(F)(F)F
not listed: [3] | [10]
inactive: all other assays above

O=C(O)C(F)(F)C(F)(F)C(F)(F)C(F)(F)C(F)(F)C(F)(F)C(F)(F)C(F)(F)C(F)(F)C(F)(F)C(F)(F)C(F)(F)C(F)(F)F
active: [9] 1.68 µM
inactive: [9] | [1] | [2] | [3] | [4] | [5] | [6] | [7] | [8]
